The full data set covers some 8,800 targets. This sample favours those with a hit. About 0.5% of all pairs of compound and target were hits. A number with no mark means an inactive call.
Columns and labels:
Assay in all cases: log2 fold change, soluble protein after heating vs DMSO (PISA); higher = thermal stabilisation; K562 lysate, 10 uM; active = over 0.2 and 3.5 SD of the protein, either way, in both replicates (recomputed)
vemurafenib = compound: CCCS(=O)(=O)Nc1ccc(F)c(C(=O)c2c[nH]c3ncc(-c4ccc(Cl)cc4)cc23)c1F [vemurafenib]
Summary of the method: (§1)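 To prepare the extract, K562 pellets were dounce-homogenised in PBS pH 7.4 with 1 mM MgCl2, giving crude material at 1 mg/mL protein. This was treated with 10 μM compound for 30 min, then heated in aliquots for 3 min over 48°C-58°C before pooling and addition of NP-40 to 0.5% at 4°C. Centrifugation at 21,000xg for 90 min left soluble protein in the supernatant, which TMTpro 16plex LC-MS/MS quantified with equalised channel sums. Results are log-two fold changes in thermal stability compared with solvent controls, from duplicates.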

[1] = compound: CCCS(=O)(=O)Nc1ccc(F)c(C(=O)c2c[nH]c3ncc(Cl)cc23)c1F
Summary of the method: as §1

barasertib = compound: CCN(CCCOc1ccc2c(Nc3cc(CC(=O)Nc4cccc(F)c4)[nH]n3)ncnc2c1)CCOP(=O)(O)O [barasertib]
Summary of the method: as §1

[2] = compound: CC[C@@H]1C(=O)N(C)c2cnc(Nc3ccc(C(=O)NC4CCN(C)CC4)cc3OC)nc2N1C1CCCC1
Summary of the method: as §1

volasertib = compound: CC[C@@H]1C(=O)N(C)c2cnc(Nc3ccc(C(=O)N[C@H]4CC[C@H](N5CCN(CC6CC6)CC5)CC4)cc3OC)nc2N1C(C)C [volasertib]
Summary of the method: as §1

[3] = compound: CCn1c(C(=O)N(C2CC2)C2CC2)cc2c3c(ncn3C)c(Nc3cc(C)n(C)n3)nc21
Summary of the method: as §1

[4] = compound: CCn1cc(-c2ccnc3[nH]c(-c4cccc(CN(C)C)c4)cc23)c(-c2ccc(NC(=O)N(C)C)cc2)n1
Summary of the method: as §1

[5] = compound: CN1CCC(CNc2ccc3ncc(-c4cccc(OC(F)(F)F)c4)n3n2)CC1
Summary of the method: as §1

saracatinib = compound: CN1CCN(CCOc2cc(OC3CCOCC3)c3c(Nc4c(Cl)ccc5c4OCO5)ncnc3c2)CC1 [saracatinib]
Summary of the method: as §1

sotrastaurin = compound: CN1CCN(c2nc(C3=C(c4c[nH]c5ccccc45)C(=O)NC3=O)c3ccccc3n2)CC1 [sotrastaurin]
Summary of the method: as §1

UniProt P67870, sequence (P67870 whole entry, looked up): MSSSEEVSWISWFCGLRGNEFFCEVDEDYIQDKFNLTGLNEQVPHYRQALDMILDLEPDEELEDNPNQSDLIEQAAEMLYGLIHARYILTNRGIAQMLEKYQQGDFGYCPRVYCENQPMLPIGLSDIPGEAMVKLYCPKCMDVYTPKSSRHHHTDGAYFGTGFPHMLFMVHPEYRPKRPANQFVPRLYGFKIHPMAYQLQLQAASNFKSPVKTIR
UniProt O75122, sequence (O75122 whole entry, looked up): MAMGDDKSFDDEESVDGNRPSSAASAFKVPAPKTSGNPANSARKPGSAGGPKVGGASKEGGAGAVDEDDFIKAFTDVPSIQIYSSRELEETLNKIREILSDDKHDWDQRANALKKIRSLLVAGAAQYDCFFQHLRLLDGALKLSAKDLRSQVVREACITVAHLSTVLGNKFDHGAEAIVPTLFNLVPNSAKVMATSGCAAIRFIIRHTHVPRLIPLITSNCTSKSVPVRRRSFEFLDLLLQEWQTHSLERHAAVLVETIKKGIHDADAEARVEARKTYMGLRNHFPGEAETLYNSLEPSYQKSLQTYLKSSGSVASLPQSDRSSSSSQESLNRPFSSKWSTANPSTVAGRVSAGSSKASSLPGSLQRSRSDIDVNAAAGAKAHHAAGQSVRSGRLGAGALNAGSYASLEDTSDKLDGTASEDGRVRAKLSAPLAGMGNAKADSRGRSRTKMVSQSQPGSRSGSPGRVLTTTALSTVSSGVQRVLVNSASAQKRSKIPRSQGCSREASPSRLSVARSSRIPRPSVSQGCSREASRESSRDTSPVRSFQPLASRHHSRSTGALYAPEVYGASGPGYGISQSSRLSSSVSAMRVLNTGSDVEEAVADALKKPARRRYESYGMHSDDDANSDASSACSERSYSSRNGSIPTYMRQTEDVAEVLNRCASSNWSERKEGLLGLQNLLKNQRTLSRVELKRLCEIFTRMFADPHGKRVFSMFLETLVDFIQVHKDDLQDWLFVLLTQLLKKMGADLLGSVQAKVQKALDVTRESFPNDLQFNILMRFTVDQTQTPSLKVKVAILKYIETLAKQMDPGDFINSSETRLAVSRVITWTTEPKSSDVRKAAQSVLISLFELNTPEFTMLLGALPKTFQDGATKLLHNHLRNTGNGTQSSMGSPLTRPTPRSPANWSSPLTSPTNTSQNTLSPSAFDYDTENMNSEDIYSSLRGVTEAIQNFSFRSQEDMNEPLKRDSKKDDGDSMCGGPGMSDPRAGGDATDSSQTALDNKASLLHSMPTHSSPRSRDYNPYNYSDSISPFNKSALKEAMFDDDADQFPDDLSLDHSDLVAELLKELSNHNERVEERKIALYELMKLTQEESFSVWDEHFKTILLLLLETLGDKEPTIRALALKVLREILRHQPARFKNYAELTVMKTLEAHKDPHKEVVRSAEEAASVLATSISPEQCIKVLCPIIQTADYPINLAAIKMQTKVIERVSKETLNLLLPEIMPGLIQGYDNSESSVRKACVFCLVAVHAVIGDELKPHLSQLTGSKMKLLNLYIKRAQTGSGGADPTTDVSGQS
UniProt Q1MSJ5, sequence (Q1MSJ5 whole entry, looked up): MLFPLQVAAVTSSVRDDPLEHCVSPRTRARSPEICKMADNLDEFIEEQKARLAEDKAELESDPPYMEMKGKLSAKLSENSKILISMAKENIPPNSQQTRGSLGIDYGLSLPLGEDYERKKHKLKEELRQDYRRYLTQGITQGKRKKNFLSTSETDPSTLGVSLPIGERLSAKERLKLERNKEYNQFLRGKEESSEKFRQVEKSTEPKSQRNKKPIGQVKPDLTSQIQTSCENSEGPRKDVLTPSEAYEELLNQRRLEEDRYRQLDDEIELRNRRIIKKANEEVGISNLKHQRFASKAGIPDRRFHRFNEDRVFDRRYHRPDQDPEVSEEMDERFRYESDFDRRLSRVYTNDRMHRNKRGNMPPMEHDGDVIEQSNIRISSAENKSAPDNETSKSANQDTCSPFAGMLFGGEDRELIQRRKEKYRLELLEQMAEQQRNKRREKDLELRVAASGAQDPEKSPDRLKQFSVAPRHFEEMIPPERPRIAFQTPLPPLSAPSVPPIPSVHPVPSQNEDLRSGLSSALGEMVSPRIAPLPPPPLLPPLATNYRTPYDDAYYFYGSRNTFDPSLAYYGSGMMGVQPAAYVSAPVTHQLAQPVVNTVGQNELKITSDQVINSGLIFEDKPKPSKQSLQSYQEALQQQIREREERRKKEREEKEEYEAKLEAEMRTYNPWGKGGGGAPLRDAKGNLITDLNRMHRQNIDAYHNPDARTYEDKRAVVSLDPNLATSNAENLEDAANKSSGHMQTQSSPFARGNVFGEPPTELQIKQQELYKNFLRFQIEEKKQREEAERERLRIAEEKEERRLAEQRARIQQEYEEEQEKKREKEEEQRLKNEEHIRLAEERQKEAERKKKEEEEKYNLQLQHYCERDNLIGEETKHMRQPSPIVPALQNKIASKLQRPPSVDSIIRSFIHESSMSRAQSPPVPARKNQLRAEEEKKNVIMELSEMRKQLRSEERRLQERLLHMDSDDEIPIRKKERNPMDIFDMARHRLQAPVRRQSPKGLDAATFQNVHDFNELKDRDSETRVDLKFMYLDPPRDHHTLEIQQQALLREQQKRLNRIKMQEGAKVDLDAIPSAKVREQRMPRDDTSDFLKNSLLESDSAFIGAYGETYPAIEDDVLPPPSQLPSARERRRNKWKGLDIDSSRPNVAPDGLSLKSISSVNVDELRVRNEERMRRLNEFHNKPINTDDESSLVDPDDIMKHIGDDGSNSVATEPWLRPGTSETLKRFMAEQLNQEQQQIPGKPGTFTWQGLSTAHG
UniProt O75534, sequence (O75534 whole entry, looked up): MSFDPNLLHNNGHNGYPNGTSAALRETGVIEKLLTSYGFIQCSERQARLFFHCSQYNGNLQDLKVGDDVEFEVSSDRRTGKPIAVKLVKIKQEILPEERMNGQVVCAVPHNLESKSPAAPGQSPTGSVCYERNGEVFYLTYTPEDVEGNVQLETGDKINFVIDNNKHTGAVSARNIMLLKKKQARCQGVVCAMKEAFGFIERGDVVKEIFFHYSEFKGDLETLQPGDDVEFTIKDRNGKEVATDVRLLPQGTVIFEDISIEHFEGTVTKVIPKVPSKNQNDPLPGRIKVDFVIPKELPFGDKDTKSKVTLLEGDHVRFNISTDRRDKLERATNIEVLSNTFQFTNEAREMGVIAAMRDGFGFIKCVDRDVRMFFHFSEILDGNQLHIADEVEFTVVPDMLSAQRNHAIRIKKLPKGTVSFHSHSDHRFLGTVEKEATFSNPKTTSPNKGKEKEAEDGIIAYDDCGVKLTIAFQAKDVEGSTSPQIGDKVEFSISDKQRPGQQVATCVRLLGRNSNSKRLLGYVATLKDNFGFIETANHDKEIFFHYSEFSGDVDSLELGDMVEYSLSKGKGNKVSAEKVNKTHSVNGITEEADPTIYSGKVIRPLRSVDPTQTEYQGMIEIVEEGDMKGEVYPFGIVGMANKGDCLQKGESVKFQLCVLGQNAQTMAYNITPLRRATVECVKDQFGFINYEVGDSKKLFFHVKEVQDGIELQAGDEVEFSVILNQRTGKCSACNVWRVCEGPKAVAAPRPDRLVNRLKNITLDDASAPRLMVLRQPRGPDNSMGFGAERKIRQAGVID
UniProt Q96EP5, sequence (Q96EP5 whole entry, looked up): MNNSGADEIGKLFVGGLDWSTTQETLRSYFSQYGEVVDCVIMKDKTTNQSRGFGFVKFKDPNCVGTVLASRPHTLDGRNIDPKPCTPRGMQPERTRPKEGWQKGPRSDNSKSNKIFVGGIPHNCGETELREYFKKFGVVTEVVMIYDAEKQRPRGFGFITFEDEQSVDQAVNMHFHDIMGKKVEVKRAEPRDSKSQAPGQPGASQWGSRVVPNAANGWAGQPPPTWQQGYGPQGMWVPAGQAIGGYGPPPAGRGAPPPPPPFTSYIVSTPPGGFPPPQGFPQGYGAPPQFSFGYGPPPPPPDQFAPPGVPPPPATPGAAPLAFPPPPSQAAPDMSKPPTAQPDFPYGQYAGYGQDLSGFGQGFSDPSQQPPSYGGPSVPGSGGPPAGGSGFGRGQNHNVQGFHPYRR
UniProt Q9UHI6, sequence (Q9UHI6 whole entry, looked up): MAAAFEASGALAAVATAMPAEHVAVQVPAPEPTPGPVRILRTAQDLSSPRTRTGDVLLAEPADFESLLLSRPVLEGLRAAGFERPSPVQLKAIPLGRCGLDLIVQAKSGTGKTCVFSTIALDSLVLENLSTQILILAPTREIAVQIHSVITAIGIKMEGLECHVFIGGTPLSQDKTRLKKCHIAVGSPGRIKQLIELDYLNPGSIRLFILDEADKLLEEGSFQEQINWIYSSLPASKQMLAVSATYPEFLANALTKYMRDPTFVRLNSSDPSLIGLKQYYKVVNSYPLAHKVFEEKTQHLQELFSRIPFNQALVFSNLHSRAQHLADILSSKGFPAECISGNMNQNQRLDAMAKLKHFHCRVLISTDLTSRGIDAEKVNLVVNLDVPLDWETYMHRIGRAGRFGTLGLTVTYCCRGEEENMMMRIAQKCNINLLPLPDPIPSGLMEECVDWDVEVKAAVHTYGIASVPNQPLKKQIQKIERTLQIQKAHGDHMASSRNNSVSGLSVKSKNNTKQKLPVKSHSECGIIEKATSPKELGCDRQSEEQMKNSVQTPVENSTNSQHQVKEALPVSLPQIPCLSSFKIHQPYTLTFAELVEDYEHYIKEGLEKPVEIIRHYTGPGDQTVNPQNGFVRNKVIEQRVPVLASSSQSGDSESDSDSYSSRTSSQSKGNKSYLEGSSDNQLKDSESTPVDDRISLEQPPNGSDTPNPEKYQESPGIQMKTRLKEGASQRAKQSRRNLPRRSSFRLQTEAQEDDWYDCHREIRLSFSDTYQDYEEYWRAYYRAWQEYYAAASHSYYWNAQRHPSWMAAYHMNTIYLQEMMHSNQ
UniProt P00374, sequence (P00374 whole entry, looked up): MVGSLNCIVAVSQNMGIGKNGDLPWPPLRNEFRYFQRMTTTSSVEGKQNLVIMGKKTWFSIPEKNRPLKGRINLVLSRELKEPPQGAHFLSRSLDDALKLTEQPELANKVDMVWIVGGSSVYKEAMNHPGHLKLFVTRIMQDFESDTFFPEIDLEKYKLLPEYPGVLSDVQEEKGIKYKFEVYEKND

Q: What does the source list for CWC22 (UniProt Q9HCG8)?
A: log2 fold change (vemurafenib): 0.002; log2 fold change [1]: 0.045; log2 fold change (barasertib): 0.028; log2 fold change [2]: -0.209; log2 fold change (volasertib): -0.033; log2 fold change [3]: 0.017; log2 fold change [4]: 0.393 (active); log2 fold change [5]: -0.273 (active); log2 fold change (saracatinib): -0.052; log2 fold change (sotrastaurin): -0.013

Q: Which results are given for DHFR (UniProt P00374)?
A: log2 fold change (vemurafenib): -0.047; log2 fold change [1]: 0.206 (active); log2 fold change (barasertib): 0.061; log2 fold change [2]: -0.035; log2 fold change (volasertib): 0.013; log2 fold change [3]: 0.046; log2 fold change [4]: 0.072; log2 fold change [5]: -0.019; log2 fold change (saracatinib): -0.008; log2 fold change (sotrastaurin): 0.042

Q: How did the log2 fold change (vemurafenib) turn out when DNM2 (UniProt P50570) was run?
A: 0.002

Q: And the log2 fold change [1]?
A: 0.005

Q: And the log2 fold change (barasertib)?
A: 0.037

Q: And the log2 fold change [2]?
A: -0.024

Q: What about the log2 fold change (volasertib) of the same target?
A: -0.043

Q: What about the log2 fold change [3] of the same target?
A: 0.029

Q: And the log2 fold change [4]?
A: -0.012

Q: What about the log2 fold change [5] of the same target?
A: 0.013

Q: What about the log2 fold change (saracatinib) of the same target?
A: 0.016

Q: And the log2 fold change (sotrastaurin)?
A: 0.001

Q: With DDX20 (UniProt Q9UHI6) as the target, how does the log2 fold change (vemurafenib) read?
A: -0.058

Q: What about the log2 fold change [1] of the same target?
A: 0.018

Q: And the log2 fold change (barasertib)?
A: 0.011

Q: What about the log2 fold change [2] of the same target?
A: -0.087

Q: What about the log2 fold change (volasertib) of the same target?
A: -0.061

Q: And the log2 fold change [3]?
A: 0.036

Q: And the log2 fold change [4]?
A: -0.037

Q: And the log2 fold change [5]?
A: -0.094

Q: And the log2 fold change (saracatinib)?
A: 0.036

Q: And the log2 fold change (sotrastaurin)?
A: 0.004

Q: For CIP2A (UniProt Q8TCG1), which log2 fold change (vemurafenib) is on record?
A: 0.036

Q: And the log2 fold change [1]?
A: 0.019

Q: What about the log2 fold change (barasertib) of the same target?
A: 0.153

Q: And the log2 fold change [2]?
A: 0.001

Q: What about the log2 fold change (volasertib) of the same target?
A: -0.086

Q: And the log2 fold change [3]?
A: 0.037

Q: And the log2 fold change [4]?
A: -0.07

Q: And the log2 fold change [5]?
A: -0.075

Q: What about the log2 fold change (saracatinib) of the same target?
A: 0.009

Q: What about the log2 fold change (sotrastaurin) of the same target?
A: 0.014

Q: For CSDE1 isoform 4 (UniProt O75534), which log2 fold change (vemurafenib) is on record?
A: -0.002

Q: And the log2 fold change [1]?
A: 0.004

Q: What about the log2 fold change (barasertib) of the same target?
A: 0.01

Q: And the log2 fold change [2]?
A: -0.083

Q: And the log2 fold change (volasertib)?
A: -0.041

Q: And the log2 fold change [3]?
A: 0.028

Q: And the log2 fold change [4]?
A: 0.069

Q: And the log2 fold change [5]?
A: -0.066

Q: What about the log2 fold change (saracatinib) of the same target?
A: 0.003

Q: And the log2 fold change (sotrastaurin)?
A: -0.018

Q: CORO7 isoform 3 (UniProt P57737) was tested. Which log2 fold change (vemurafenib) did it give?
A: 0.031

Q: And the log2 fold change [1]?
A: 0.013

Q: What about the log2 fold change (barasertib) of the same target?
A: 0.008

Q: What about the log2 fold change [2] of the same target?
A: -0.042

Q: What about the log2 fold change (volasertib) of the same target?
A: -0.01

Q: What about the log2 fold change [3] of the same target?
A: 0.016

Q: What about the log2 fold change [4] of the same target?
A: 0.044

Q: What about the log2 fold change [5] of the same target?
A: -0.175

Q: What about the log2 fold change (saracatinib) of the same target?
A: 0.004

Q: And the log2 fold change (sotrastaurin)?
A: 0.008

Q: Which log2 fold change (vemurafenib) does the source give for CLASP1 (UniProt Q7Z460) here?
A: 0.025

Q: And the log2 fold change [1]?
A: 0.013

Q: What about the log2 fold change (barasertib) of the same target?
A: 0.048

Q: And the log2 fold change [2]?
A: -0.03

Q: What about the log2 fold change (volasertib) of the same target?
A: -0.018

Q: And the log2 fold change [3]?
A: 0.039

Q: What about the log2 fold change [4] of the same target?
A: -0.043

Q: And the log2 fold change [5]?
A: 0.042

Q: And the log2 fold change (saracatinib)?
A: 0.028

Q: What about the log2 fold change (sotrastaurin) of the same target?
A: -0.022

Q: With DAZAP1 (UniProt Q96EP5) as the target, how does the log2 fold change (vemurafenib) read?
A: 0.036

Q: What about the log2 fold change [1] of the same target?
A: 0.043

Q: What about the log2 fold change (barasertib) of the same target?
A: -0.017

Q: What about the log2 fold change [2] of the same target?
A: 0.016

Q: What about the log2 fold change (volasertib) of the same target?
A: 0.011

Q: What about the log2 fold change [3] of the same target?
A: 0.065

Q: And the log2 fold change [4]?
A: 0.129

Q: What about the log2 fold change [5] of the same target?
A: 0.032

Q: And the log2 fold change (saracatinib)?
A: 0.003

Q: What about the log2 fold change (sotrastaurin) of the same target?
A: -0.109

Q: Which results are given for CSNK2B (UniProt P67870)?
A: log2 fold change (vemurafenib): -0.042; log2 fold change [1]: 0.03; log2 fold change (barasertib): -0.032; log2 fold change [2]: -0.007; log2 fold change (volasertib): -0.038; log2 fold change [3]: 0.015; log2 fold change [4]: 0.01; log2 fold change [5]: 0.124; log2 fold change (saracatinib): -0.066; log2 fold change (sotrastaurin): -0.029

Q: How did the log2 fold change (vemurafenib) turn out when DDX4 (UniProt Q9NQI0) was run?
A: -0.044

Q: And the log2 fold change [1]?
A: -0.015

Q: What about the log2 fold change (barasertib) of the same target?
A: 0.069

Q: And the log2 fold change [2]?
A: -0.071

Q: What about the log2 fold change (volasertib) of the same target?
A: -0.021

Q: What about the log2 fold change [3] of the same target?
A: 0.015

Q: And the log2 fold change [4]?
A: -0.167

Q: What about the log2 fold change [5] of the same target?
A: 0

Q: And the log2 fold change (saracatinib)?
A: -0.027

Q: With CLASP2 isoform 3 (UniProt O75122) as the target, how does the log2 fold change (vemurafenib) read?
A: 0.054

Q: What about the log2 fold change [1] of the same target?
A: -0.002

Q: What about the log2 fold change (barasertib) of the same target?
A: 0.02

Q: What about the log2 fold change [2] of the same target?
A: 0.015

Q: And the log2 fold change (volasertib)?
A: -0.006

Q: And the log2 fold change [3]?
A: 0.013

Q: What about the log2 fold change [4] of the same target?
A: -0.162

Q: What about the log2 fold change [5] of the same target?
A: 0.093

Q: And the log2 fold change (saracatinib)?
A: 0.011

Q: What about the log2 fold change (sotrastaurin) of the same target?
A: 0.01

Q: Which results are given for CSPP1 (UniProt Q1MSJ5)?
A: log2 fold change (vemurafenib): 0.03; log2 fold change [1]: -0.505 (active); log2 fold change (barasertib): 0.026; log2 fold change [2]: 0.057; log2 fold change (volasertib): 0.125; log2 fold change [3]: 0.05; log2 fold change [4]: 0.029; log2 fold change [5]: -0.006; log2 fold change (saracatinib): -0.049; log2 fold change (sotrastaurin): -0.046

Q: Which results are given for DLGAP5 (UniProt Q15398)?
A: log2 fold change (vemurafenib): 0.01; log2 fold change [1]: 0.009; log2 fold change (barasertib): 0.007; log2 fold change [2]: -0.018; log2 fold change (volasertib): -0.013; log2 fold change [3]: 0; log2 fold change [4]: -0.024; log2 fold change [5]: 0.019; log2 fold change (saracatinib): 0.013; log2 fold change (sotrastaurin): -0.004

Q: How did the log2 fold change (vemurafenib) turn out when CLIC2 (UniProt O15247) was run?
A: -0.004

Q: What about the log2 fold change [1] of the same target?
A: 0.007

Q: And the log2 fold change (barasertib)?
A: -0.039

Q: What about the log2 fold change [2] of the same target?
A: -0.014

Q: What about the log2 fold change (volasertib) of the same target?
A: -0.011

Q: What about the log2 fold change [3] of the same target?
A: -0.006

Q: What about the log2 fold change [4] of the same target?
A: -0.064

Q: What about the log2 fold change [5] of the same target?
A: -0.005

Q: And the log2 fold change (saracatinib)?
A: 0.015

Q: And the log2 fold change (sotrastaurin)?
A: 0

Q: How did the log2 fold change (vemurafenib) turn out when CLASP1 isoform 4 (UniProt Q7Z460) was run?
A: 0.272

Source: the supplement of paper PMC10849652
